In PubChem BioAssay (Tox21):
Records with an inconclusive call do not appear. The source made the active and inactive calls. Unless noted, the call rests on the fitted dose curve; in most records, active means well fitted curve in the direction sought with a large enough effect in the repeat runs; inconclusive means weak or mixed curves; inactive means no such curve, though single readings can be large; an effect the other way counts as inactive or inconclusive.

Key:
[1] = target: Androgen receptor (Homo sapiens) (UniProt P10275); test: qHTS assay to identify small molecule agonists of the androgen receptor (AR) signaling pathway in the presence of an antagonist (AID 1259381; calls by dose curve; further: nearly all actives have a fitted effect of over 15% in size)
Chain of Androgen receptor (Homo sapiens) (P10275 whole entry, looked up): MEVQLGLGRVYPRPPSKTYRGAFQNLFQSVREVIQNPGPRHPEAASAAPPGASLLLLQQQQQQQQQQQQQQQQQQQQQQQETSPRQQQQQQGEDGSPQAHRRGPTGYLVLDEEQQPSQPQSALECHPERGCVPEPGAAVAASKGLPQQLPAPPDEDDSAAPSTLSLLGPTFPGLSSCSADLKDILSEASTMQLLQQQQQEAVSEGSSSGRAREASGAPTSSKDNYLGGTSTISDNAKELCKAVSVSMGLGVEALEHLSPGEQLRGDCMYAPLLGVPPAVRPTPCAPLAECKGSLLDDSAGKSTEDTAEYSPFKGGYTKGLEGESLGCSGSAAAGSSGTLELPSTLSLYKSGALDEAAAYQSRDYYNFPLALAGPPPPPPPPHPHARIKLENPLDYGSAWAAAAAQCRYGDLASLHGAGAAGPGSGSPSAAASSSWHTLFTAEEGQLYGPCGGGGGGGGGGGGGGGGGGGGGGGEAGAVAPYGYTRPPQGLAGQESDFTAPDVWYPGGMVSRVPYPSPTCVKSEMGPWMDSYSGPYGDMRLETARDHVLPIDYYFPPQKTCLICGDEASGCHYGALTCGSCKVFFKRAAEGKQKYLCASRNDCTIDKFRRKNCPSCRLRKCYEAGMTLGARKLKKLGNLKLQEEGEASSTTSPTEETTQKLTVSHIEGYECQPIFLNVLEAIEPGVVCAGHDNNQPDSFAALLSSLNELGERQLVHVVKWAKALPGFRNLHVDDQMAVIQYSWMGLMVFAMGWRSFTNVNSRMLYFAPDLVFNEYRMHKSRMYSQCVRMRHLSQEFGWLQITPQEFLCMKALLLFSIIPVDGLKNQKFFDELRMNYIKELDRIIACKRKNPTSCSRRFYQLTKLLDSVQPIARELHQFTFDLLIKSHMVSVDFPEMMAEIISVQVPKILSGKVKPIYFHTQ
Method in brief: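 Test compounds at 15 concentrations were incubated for 16hr with MDA-kb2 reporter cells in presence of 3.0uM nilutamide (final). Signal: ONE-Glo luciferase luminescence.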

[2] = qHTS assay to identify small molecule antagonists of the estrogen receptor beta (ER-beta) signaling pathway - cell viability counter screen (AID 1259382);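 further: HEK293T cells carrying ER-beta-UAS-bla reporter stimulated with estradiol; series mostly up to about 92 µM; nearly all actives have a fitted effect of over 55% in size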
Method in brief: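 In this multiplexed counter screen, cells were seeded at 2,000 per well in medium with 2% charcoal-stripped FBS and incubated 6 hr before compound and 1nM final E2 were added. Sixteen hours later, ATP-based luminescence reported viability.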

[3] = qHTS assay to identify small molecule agonists or antagonists of the thyroid stimulating hormone receptor (TSHR) signaling pathway - wild type cell line counter screen (AID 1259384; calls by dose curve)
Method in brief: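 Wild-type HEK293 cells were plated 18 h at 37 C/5% CO2, pin-dosed with compound plus Ro20-1724 medium, held 30 min at room temperature, then given cAMP-d2 and anti-cAMP-cryptate; fluorescence was read after 1 h. Fifteen concentrations, triplicate.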

[4] = target: Thyrotropin receptor (Homo sapiens) (UniProt P16473); test: qHTS assay to identify small molecule antagonists of the thyroid stimulating hormone receptor (TSHR) signaling pathway (AID 1259385; calls by dose curve; further: nearly all actives have a fitted effect of over 20% in size)
Chain of Thyrotropin receptor (Homo sapiens) (P16473 whole entry, looked up): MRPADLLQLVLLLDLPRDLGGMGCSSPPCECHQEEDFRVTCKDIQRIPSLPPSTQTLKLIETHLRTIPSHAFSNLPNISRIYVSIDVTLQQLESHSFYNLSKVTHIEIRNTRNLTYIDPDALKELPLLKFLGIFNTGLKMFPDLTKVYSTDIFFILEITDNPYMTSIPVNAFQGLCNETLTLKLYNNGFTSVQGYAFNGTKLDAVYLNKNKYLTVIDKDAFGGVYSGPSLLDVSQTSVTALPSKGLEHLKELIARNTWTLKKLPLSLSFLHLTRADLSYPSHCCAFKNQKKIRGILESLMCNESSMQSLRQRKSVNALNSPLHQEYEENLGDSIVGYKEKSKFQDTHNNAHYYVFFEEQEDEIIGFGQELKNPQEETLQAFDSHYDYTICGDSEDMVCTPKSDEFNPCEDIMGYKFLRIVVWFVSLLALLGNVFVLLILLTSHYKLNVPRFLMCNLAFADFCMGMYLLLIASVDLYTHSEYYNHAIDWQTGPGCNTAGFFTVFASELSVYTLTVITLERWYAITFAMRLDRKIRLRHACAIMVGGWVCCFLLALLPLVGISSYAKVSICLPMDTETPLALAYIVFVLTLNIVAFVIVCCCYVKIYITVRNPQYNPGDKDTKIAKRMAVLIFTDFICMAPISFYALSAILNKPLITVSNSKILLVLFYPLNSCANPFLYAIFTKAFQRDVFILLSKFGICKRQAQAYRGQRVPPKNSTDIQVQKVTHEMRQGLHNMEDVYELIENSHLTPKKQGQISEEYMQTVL
Method in brief: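 TSHR-HEK293 cells were plated and held 18 h at 37C/5% CO2, then given compound plus Ro20-1724 and stimulated with TSH at 1.5 ng/mL final. After 30 min at room temperature, cAMP was detected with cAMP-d2/anti-cAMP-cryptate (1 h) by fluorescence.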

[5] = qHTS assay to identify small molecule agonists of the estrogen receptor alpha (ER-alpha) signaling pathway in the presence of an antagonist - cell viability counter screen (AID 1259386);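 further: series mostly up to about 92 µM; cells exposed to compounds for 22 h at 37 °C before the viability read; nearly all actives have a fitted effect of over 30% in size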
Method in brief: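 Viability counter screen using VM7Luc4E2 (full-length ER-alpha, four ERE-luciferase). The cells were treated with compounds alongside ICI-182,780 10.0nM for 22hr, and live-cell protease fluorescence was quantified with CellTiter-Fluor.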

[6] = target: Progesterone receptor (Homo sapiens) (UniProt P06401); test: qHTS assay to identify small molecule agonists of the progesterone receptor (PR) signaling pathway (AID 1346784; calls by dose curve; further: nearly all actives have a fitted effect of over 30% in size)
Chain of Progesterone receptor (Homo sapiens) (P06401 whole entry, looked up): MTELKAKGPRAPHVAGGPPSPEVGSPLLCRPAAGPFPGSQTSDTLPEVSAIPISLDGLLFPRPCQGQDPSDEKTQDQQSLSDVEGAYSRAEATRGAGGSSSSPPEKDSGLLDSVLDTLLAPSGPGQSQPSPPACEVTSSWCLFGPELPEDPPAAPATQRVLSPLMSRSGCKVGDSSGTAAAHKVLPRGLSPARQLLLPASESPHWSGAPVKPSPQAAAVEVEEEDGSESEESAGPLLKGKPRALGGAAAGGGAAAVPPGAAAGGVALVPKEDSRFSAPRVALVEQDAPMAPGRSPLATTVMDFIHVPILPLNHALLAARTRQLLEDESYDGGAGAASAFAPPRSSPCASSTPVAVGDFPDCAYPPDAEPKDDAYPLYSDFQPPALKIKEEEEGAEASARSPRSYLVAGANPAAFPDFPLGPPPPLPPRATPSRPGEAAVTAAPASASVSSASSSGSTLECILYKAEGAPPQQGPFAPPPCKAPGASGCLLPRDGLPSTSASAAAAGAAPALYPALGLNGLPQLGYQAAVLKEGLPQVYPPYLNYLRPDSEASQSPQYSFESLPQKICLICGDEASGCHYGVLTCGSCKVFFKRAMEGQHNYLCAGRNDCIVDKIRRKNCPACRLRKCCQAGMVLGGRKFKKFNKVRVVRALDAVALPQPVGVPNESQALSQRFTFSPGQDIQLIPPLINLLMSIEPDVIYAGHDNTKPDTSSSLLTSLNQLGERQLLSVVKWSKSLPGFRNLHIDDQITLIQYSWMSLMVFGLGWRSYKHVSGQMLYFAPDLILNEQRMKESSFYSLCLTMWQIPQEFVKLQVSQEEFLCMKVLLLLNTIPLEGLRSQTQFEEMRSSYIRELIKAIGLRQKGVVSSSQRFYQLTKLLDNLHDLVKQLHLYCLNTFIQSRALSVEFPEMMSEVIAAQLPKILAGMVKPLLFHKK
Method in brief: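 Agonist qHTS: compounds pinned onto 3,000 PR-UAS-bla HEK 293T cells per well in charcoal-stripped serum medium, 16hr at 37C, then beta-lactamase activity measured by LiveBLAzer FRET fluorescence after 2 hours at room temperature.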

[7] = target: Progesterone receptor (Homo sapiens) (UniProt P06401); test: qHTS assay to identify small molecule antagonists of the progesterone receptor (PR) signaling pathway (AID 1346795; active means well fitted inhibition curve with a large enough effect in the signal ratio in the repeat runs, not every such curve was filed as active; the % refers to the signal ratio)
Method in brief: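 Antagonist mode with agonist R5020 at 1 nM final and 16 hr incubation at 37C. Reporter was beta-lactamase driven by UAS in HEK293T (PR-UAS-bla), 2% charcoal-stripped serum; signal from LiveBLAzer FRET substrate, 2 hr at room temperature.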

[8] = qHTS assay to identify small molecule antagonists of the progesterone receptor (PR) signaling pathway - cell viability counter screen (AID 1346798); further: series mostly up to about 92 µM; nearly all actives have a fitted effect of over 50% in size
Method in brief: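 Cytotoxicity read as CellTiter-Glo luminescence (30 min, room temperature) in the same wells as the beta-lactamase readout. HEK293T PR-UAS-bla cells in charcoal-stripped 2% FBS received compound and R5020, then 16 h at 37C, 5% CO2.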

[9] = qHTS assay to identify small molecule agonists of the progesterone receptor (PR) signaling pathway - cell viability counter screen (AID 1346799; calls by dose curve; further: nearly all actives have a fitted effect of over 45% in size)
Method in brief: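 Cytotoxicity measured by CellTiter-Glo luminescence (30 min, RT) in the same wells as the PR beta-lactamase agonist read. Those HEK293T cells had 16 h compound treatment at 37 C in 2% charcoal-stripped FBS medium.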

[10] = qHTS assay to identify small molecule antagonists of the TGF-beta/Smad signaling pathway - cell viability counter screen (AID 1346824); further: nearly all actives have a fitted effect of over 50% in size
Method in brief: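 SBE-bla HEK 293T cells were plated overnight at 37 C, then given compounds in DMSO plus TGF-beta1 (added as 0.25 ng/mL solution) for 5 hr. After the bla read, CellTiter-Glo was added to the same wells and luminescence read after 30 min at room temperature.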

[11] = qHTS assay to identify small molecule agonists of the TGF-beta/Smad signaling pathway - cell viability counter screen (AID 1346829); further: top concentration of the series differs between compounds; nearly all actives have a fitted effect of over 45% in size
Method in brief: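 Cytotoxicity counter screen: CellTiter-Glo luminescence (30 min, room temperature) measured in the SBE-bla HEK 293T reporter wells after 5 hr compound treatment at 37 C and the 2 hr substrate step.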

[12] = qHTS assay to identify small molecule agonists of the TGF-beta/Smad signaling pathway (AID 1346859; active means well fitted activation curve with a large enough effect in the signal ratio in the repeat runs, not every such curve was filed as active; the % refers to the signal ratio; further: series mostly up to about 77 µM)
Method in brief: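 Fluorescence (ex 405 nm; em 460 and 530 nm) was read 2 h after LiveBLAzer FRET substrate at RT. The preceding compound treatment of overnight-plated SBE-bla HEK293T cells lasted 5 h at 37 C.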

[13] = target: Thyrotropin-releasing hormone receptor (Homo sapiens) (UniProt P34981); test: qHTS assay to identify small molecule antagonists of the thyrotropin-releasing hormone receptor (TRHR) signaling pathway (AID 1346877; active means well fitted inhibition curve with a large enough effect in the repeat runs, not every such curve was filed as active; further: series mostly up to about 51 µM)
Chain of Thyrotropin-releasing hormone receptor (Homo sapiens) (P34981 whole entry, looked up): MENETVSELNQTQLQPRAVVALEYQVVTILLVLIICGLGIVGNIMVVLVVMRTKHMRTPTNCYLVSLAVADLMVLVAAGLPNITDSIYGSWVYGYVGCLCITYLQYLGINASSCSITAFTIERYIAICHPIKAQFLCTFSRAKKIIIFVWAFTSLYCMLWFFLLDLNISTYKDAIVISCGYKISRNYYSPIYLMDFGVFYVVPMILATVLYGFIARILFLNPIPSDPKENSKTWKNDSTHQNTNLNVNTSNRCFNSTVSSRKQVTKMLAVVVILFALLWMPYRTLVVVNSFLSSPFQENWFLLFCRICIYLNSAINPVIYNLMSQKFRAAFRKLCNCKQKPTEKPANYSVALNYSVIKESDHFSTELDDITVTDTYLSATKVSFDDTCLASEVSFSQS
Method in brief: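 Following an 18 h incubation at 37 °C and a 2 h calcium dye load, TRHR-HEK293 cells were exposed to compound (5 min, room temperature) and challenged with TRH, 1 nM final.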

[14] = target: Thyrotropin-releasing hormone receptor (Homo sapiens) (UniProt P34981); test: qHTS assay to identify small molecule agonists of the thyrotropin-releasing hormone receptor (TRHR) signaling pathway (AID 1346891; calls by dose curve; further: series mostly up to about 58 µM)
Method in brief: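 Agonist-mode intracellular calcium readout: kinetic fluorescence over 3 min at 1 s intervals after compound addition to TRHR-HEK293 cells (18 h seeded, 2 h dye-loaded at 37 C). Fifteen concentrations, triplicates.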

[15] = Human pregnane X receptor (PXR) small molecule agonists, qHTS cell viability counter screen (AID 1346977); further: nearly all actives have a fitted effect of over 50% in size
Method in brief: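 Same-well viability read: CellTiter-Fluor added after 23 hr compound exposure, fluorescence measured 1 hr later. Cells were PXR-Luc HepG2 seeded at 2,000/well in 5% charcoal-stripped FBS medium, rested 5 hr before dosing at 37 C.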

[16] = Caspase-3/7 induction in HepG2 cells by small molecules, qHTS assay (AID 1346978); further: nearly all actives have a fitted effect of over 15% in size
Method in brief: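 Wild-type HepG2 cells (2,000/well) were settled 5 h at 37 C, 5% CO2, then exposed to compounds in DMSO for 17 h. Caspase-3/7 activity was read by luminescence 30 min after adding Caspase-Glo 3/7 reagent at room temperature.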

[17] = Caspase-3/7 induction in CHO-K1 cells by small molecules, qHTS assay (AID 1346980); further: nearly all actives have a fitted effect of over 15% in size
Method in brief: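 Wild-type cells were seeded at 1,500 per well and settled 5 hr at 37 C, 5% CO2, then exposed to DMSO-dissolved compounds for 17 hr. Caspase-Glo 3/7 reagent was added, and luminescence was read after 30min at room temperature.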

[18] = Caspase-3/7 induction in HepG2 cells by small molecules, qHTS cell viability counter screen (AID 1346981); further: series mostly up to about 92 µM; nearly all actives have a fitted effect of over 30% in size
Method in brief: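 Viability determined by CellTiter-Fluor fluorescence in HepG2 wells also used for the luminescent Caspase-Glo 3/7 read. Compounds were present for 16 hr at 37 C, 5% CO2 before reagent addition.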

[19] = target: Estrogen receptor (Homo sapiens) (UniProt P03372); test: qHTS assay to identify small molecule agonists of the estrogen receptor alpha (ER-alpha) signaling pathway in the presence of an antagonist (AID 1259383; calls by dose curve; further: top concentration of the series differs between compounds; nearly all actives have a fitted effect of over 15% in size)
Chain of Estrogen receptor (Homo sapiens) (P03372 whole entry, looked up): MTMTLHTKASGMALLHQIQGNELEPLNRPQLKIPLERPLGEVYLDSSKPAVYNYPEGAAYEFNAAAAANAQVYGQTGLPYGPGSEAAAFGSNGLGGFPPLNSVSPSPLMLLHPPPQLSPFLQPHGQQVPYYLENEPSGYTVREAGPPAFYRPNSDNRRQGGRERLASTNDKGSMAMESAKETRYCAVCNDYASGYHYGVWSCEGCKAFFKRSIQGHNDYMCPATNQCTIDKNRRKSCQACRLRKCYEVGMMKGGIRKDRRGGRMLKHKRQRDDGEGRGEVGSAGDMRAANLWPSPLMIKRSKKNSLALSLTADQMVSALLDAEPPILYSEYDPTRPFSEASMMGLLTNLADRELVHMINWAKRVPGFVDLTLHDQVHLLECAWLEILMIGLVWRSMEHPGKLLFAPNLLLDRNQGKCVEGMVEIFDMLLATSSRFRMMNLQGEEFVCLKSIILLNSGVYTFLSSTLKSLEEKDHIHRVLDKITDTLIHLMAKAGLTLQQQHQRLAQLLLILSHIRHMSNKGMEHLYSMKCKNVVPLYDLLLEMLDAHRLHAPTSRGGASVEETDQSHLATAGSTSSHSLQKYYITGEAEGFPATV
Method in brief: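 Stably transfected VM7Luc4E2 reporter cells, kept 5 days in charcoal-stripped serum, received ICI-182,780 at 10.0nM final before compound addition. Following 22hr incubation at 37C and 5% CO2, luciferase signal was read by luminescence.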

[20] = Caspase-3/7 induction in CHO-K1 cells by small molecules, qHTS cell viability counter screen (AID 1346979); further: nearly all actives have a fitted effect of over 35% in size
Method in brief: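 Cytotoxicity counter screen: CellTiter-Fluor added to compound-treated wild-type CHO-K1 cells at 16 h (37C, 5% CO2), fluorescence measured 1 h later; same wells as caspase-3/7 measurement.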

Measured: Potency

CC(=O)O[C@@H]1CC2CCC1(C)C2(C)C (stereo not given in full)
not listed: [19] | [20]
inactive: all other assays above

CCO[Si](CC)(OCC)OCC
not listed: [8] | [20]
inactive: all other assays above

Cc1ccc(C(=O)O)cc1[N+](=O)[O-]
not listed: [12] | [14]
inactive: all other assays above

[O-][n+]1cccc(/C(Cl)=N/OC[C@@H](O)CN2CCCCC2)c1
not listed: [3] | [4]
inactive: all other assays above

CC(=O)CC(=O)OC(C)(C)C
not listed: [8]
inactive: all other assays above

OCC1CCC(CO)CC1 (stereo not given)
not listed: [8] | [13] | [14] | [20]
inactive: all other assays above

CC(C)C[C@@H]1[C@H](c2ccccc2)OC(=O)N1CCCN1CCCCCC1
not listed: [6] | [8] | [9] | [15]
inactive: all other assays above

O=C1NC(c2ccccc2)(c2ccccc2)C(=O)N1COP(=O)(O)O
not listed: [12] | [13] | [19] | [20]
inactive: all other assays above

CC(=O)OC1CCCCC1C(C)(C)C (stereo not given)
not listed: [12] | [20]
inactive: all other assays above

O=C(CCCl)NCCc1ccccc1
not listed: [8] | [13] | [20]
inactive: all other assays above

COc1cc(/C=C/C(N)=O)cc(OC)c1OC
not listed: [14] | [20]
inactive: all other assays above

C#CCN[C@@H]1CCc2ccccc21
not listed: [7] | [12]
inactive: all other assays above

O=C(O)CSCC(=O)NC1CCSC1=O (stereo not given)
not listed: [9] | [19]
inactive: all other assays above

CC(S)C(C)S (stereo not given)
not listed: [10] | [13] | [20]
inactive: all other assays above
